Test results published in PubChem BioAssay (NCI).
The panel holds about 83,000 compounds, 20% with a hit somewhere; the sample as a whole holds those more often.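 Single-dose data. Exposure time 48 hours. Values below 10 considered active.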 The source made the active and inactive calls.

Tests used:
Test in all cases: NCI-60 one-dose screen, 48 h (100 = growth as untreated, 0 = no growth, -100 = all killed)
Conditions in all cases: 10 µM
[1] = test system: SR leukemia
[2] = test system: RPMI-8226 leukemia
[3] = test system: OVCAR-8 ovarian
[4] = test system: OVCAR-5 ovarian
[5] = test system: OVCAR-4 ovarian
[6] = test system: SK-OV-3 ovarian
[7] = test system: IGROV1 ovarian
[8] = test system: OVCAR-3 ovarian
[9] = test system: HS 578T breast
[10] = test system: NCI/ADR-RES ovarian

Measured: growth

COc1cccc(C(=O)N(c2ccc(F)c(F)c2)C(C(=O)NC(C)(C)C)c2cc3c(C)cc(C)cc3nc2Cl)c1 (stereo not given)
inactive: [1] 67.6% | [2] 42.9% | [3] 84.1% | [4] 86.5% | [5] 48.7% | [6] 75.5% | [7] 77.2% | [8] 60.3% | [9] 79.8% | [10] 73.2%

Nc1nc2c(nnn2C2CC(O)C(CO)O2)c(=O)[nH]1 (stereo not given)
inactive: [1] 32% | [2] 36.2% | [3] 38.4% | [4] 87.8% | [5] 51.4% | [6] 20.2% | [7] 67.6% | [8] 40.8% | [9] 75.4% | [10] 30.2%

CC(C)/C=N/NC(N)=S
inactive: [1] 51.9% | [2] 60.4% | [3] 62.9% | [4] 78.7% | [5] 46.1% | [6] 110% | [7] 34% | [8] 53% | [9] 90.7% | [10] 75%

CCc1ccc(-c2nnc(COc3ccc(-c4nc5cc(Cl)c(Cl)cc5[nH]4)cc3OC)o2)cc1
inactive: [2] 56.9% | [3] 28.9% | [4] 103% | [5] 45.9% | [6] 96.9% | [7] 64.5% | [8] 65.6% | [9] 77% | [10] 55%
active: [1] 0.504%

N#Cc1ncc(-c2cc(F)ccc2F)c(NC2CCCCCC2)n1
inactive: [1] 81.6% | [2] 57.8% | [3] 88.4% | [4] 98.9% | [5] 80.3% | [6] 91.6% | [7] 86% | [8] 103% | [9] 58.2% | [10] 91.2%

NC(=O)c1ccc(Br)o1
inactive: [1] 97.4% | [2] 112% | [3] 108% | [4] 105% | [5] 107% | [6] 104% | [7] 107% | [8] 107% | [9] 109% | [10] 96.8%

CCN(CC)CCOC(=O)c1ccc(N=Nc2ccc(O)c(OC)c2)cc1
inactive: [1] 84.8% | [2] 99.7% | [3] 95.1% | [4] 95.4% | [5] 111% | [6] 105% | [7] 104% | [8] 98.6% | [9] 98.7% | [10] 101%

COc1cccc(C(=O)NNc2nc(N3CCOCC3)nc(N3CCN(C(c4ccccc4)c4ccccc4)CC3)n2)c1
inactive: [1] 65.6% | [2] 71.2% | [3] 82.5% | [4] 94.1% | [5] 73.4% | [6] 73.7% | [7] 67.4% | [8] 74.6% | [9] 80.1% | [10] 84.3%

CCNC(=S)NN
inactive: [1] 61.6% | [2] 75.9% | [3] 71.1% | [4] 69.3% | [5] 82.2% | [6] 104% | [7] 12.8% | [8] 106% | [9] 100% | [10] 83.8%

COC(=O)[C@]12CC[C@@H](C)[C@H](C)[C@@H]1C1=CC[C@@H]3[C@@]4(C)C/C(=N\O)[C@H](O)[C@@]5(C)COC(=C45)C[C@@]3(C)[C@]1(C)CC2
active: [1] -39.2% | [2] -41% | [3] -78.3% | [4] -75.4% | [5] -79.1% | [6] -91.9% | [7] -58.4% | [8] -98.1% | [9] -33.6% | [10] -62.5%

CC(=O)[C@H]1CC[C@H]2[C@@H]3CC[C@@H]4CC=C(C=O)C[C@]4(C)[C@H]3CC[C@]12C
inactive: [1] 73.5% | [2] 58.1% | [3] 97.8% | [4] 96.9% | [5] 99% | [6] 95.8% | [7] 89.4% | [8] 107% | [9] 106% | [10] 87.5%

Oc1[nH]c2ccccc2c1/C=c1/cc2c(c(-c3ccc(C(F)(F)F)cc3)n1)=Nc1ccccc1-2
active: [1] 4.59%
inactive: [2] 12% | [3] 63.5% | [4] 70.5% | [5] 50.5% | [6] 79% | [7] 71.2% | [8] 20.2% | [9] 74.8% | [10] 31.7%

CCc1nn2c(-c3cc(OC)c(OC)c(OC)c3)c(-c3cc(OC)c(OC)c(OC)c3)nc2s1
inactive: [1] 61.9% | [2] 71.3% | [3] 95.6% | [4] 90% | [5] 72.6% | [6] 59.5% | [7] 88.8% | [8] 93.4% | [9] 37.1% | [10] 81.7%

C[C@]12CC[C@H]3[C@@H](CC=C4C[C@@H](O)CC[C@@]43C)[C@@H]1CC[C@@H]2C(=O)C/C=N/O
inactive: [1] 91.6% | [2] 59.6% | [3] 91.9% | [4] 106% | [5] 83.6% | [6] 97.1% | [7] 76.7% | [8] 89.8% | [9] 92.5% | [10] 84.4%
